This note sets out measurements from PubChem BioAssay (Tox21).

Unmarked numbers belong to inactive results. Records with an inconclusive call do not appear. The source made the active and inactive calls. Unless noted, the call rests on the fitted dose curve.

Assay [1] is described as follows: Nuclear factor erythroid 2-related factor 2/antioxidant responsive element (Nrf2/ARE) small molecule agonists: qHTS cell viability counter screen in human keratinocytes (AID 1919968; active means well fitted curve in the direction sought with a large enough effect in the repeat runs; an effect the other way counts as inactive or inconclusive; further: nearly all actives have a fitted effect of over 55% in size). In outline: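 After a 5 h attachment period, ARE-reporter keratinocytes were dosed with compounds in DMSO and then cultured 23 h at 37 C. Cell viability came from CellTiter-Fluor signal read after a further 1 h.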

Assay [2] is described as follows: Nuclear factor erythroid 2-related factor 2/antioxidant responsive element (Nrf2/ARE) small molecule agonists: luciferase reporter gene qHTS assay in human keratinocytes (AID 1919969). Further: nearly all actives have a fitted effect of over 35% in size. Further: potency means the concentration at half of the fitted maximal effect.
The target of assay [3] is Gonadotropin-releasing hormone receptor (Homo sapiens) (UniProt P30968). Description: Human gonadotropin-releasing hormone receptor (GnRHR) small molecule agonists, calcium flux assay in GnRHR-HEK293 cells (AID 1920063). Further: nearly all actives have a fitted effect of over 35% in size. Summed up: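 We seeded human GnRHR-expressing HEK293 cells for 18 hours, loaded them with calcium dye for an hour at 37 C, added test compounds, and recorded fluorescence intensity kinetically for three minutes.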
Chain of Gonadotropin-releasing hormone receptor (Homo sapiens) (P30968 whole entry, looked up): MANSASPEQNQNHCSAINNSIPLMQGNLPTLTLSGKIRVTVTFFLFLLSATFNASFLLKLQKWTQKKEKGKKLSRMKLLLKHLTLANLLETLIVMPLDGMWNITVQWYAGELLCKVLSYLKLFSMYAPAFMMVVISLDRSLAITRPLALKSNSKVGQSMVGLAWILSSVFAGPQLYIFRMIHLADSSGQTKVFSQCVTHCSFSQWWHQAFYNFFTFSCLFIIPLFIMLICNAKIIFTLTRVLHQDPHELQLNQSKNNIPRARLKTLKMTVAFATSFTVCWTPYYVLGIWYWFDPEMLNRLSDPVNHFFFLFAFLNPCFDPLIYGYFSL
In general terms: Calcium assays in cells follow changes in intracellular calcium, usually with a dye or a luminescent sensor.

For assay [4], the target named is KiSS-1 receptor (Homo sapiens) (UniProt Q969F8). Description: Human kisspeptin (KISS1R) small molecule agonists, calcium flux assay in KISS1R-HEK293 cells (AID 1920064; active means well fitted curve in the direction sought with a large enough effect in the repeat runs; an effect the other way counts as inactive or inconclusive). Summed up:
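Kinetic calcium assay, 1 s sampling over 3 min at Ex/Em 480/540, in HEK293 cells engineered with human KISS1R; compounds delivered in DMSO after 1 h dye loading.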

A short description of assay [5]: G protein-coupled receptor (GPCR) small molecule agonists, calcium flux assay: HEK293 wild type cell line counter screen (AID 1920065). In outline: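 Calcium-sensitive dye, loaded 1 h at 37 C into cells cultured 18 h, reports compound-evoked calcium release as fluorescence (Ex/Em 480/540), measured over 3 min. Agonist mode; 15-point titrations, triplicate.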
Assay [6] is described as follows: p53 small molecule agonists, cell-based qHTS assay with human liver microsomes (AID 1963577).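 Further: p53 response element beta-lactamase reporter cells with liver microsomes plus NADPH.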 Summed up: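 p53RE-bla cells; 5 h settle, 37 C/5% CO2; cpd + HLM 0.5 mg/mL + NADPH 0.5 mg/mL (final); 16 h 37 C; LiveBLAzer 2 h RT dark; fluorescence readout.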
(Quantitative high-throughput screening tests each substance at several concentrations.)

The nature of assay [7]: p53 small molecule agonists, cell-based qHTS assay with rat liver microsomes (AID 1963578). In outline:
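Rat liver microsome activation: microsomes 0.5 mg/mL, NADPH 0.5 mg/mL final; p53RE-bla cells, 16 h 37 C; LiveBLAzer readout, 2 h RT dark.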

The nature of assay [8]: p53 small molecule agonists, cell-based qHTS assay with human liver microsomes: qHTS cell viability counter screen (AID 1963579). Further: nearly all actives have a fitted effect of over 45% in size. Summed up:
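Luminescent CellTiter-Glo read-out, 30 min at room temperature, gauged cytotoxicity in p53RE-bla cells exposed 16 h at 37 C to DMSO-dissolved compounds with metabolic activation by human liver microsomes and NADPH, each 0.5 mg/mL final.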

A short description of assay [9]: p53 small molecule agonists, cell-based qHTS assay with rat liver microsomes: qHTS cell viability counter screen (AID 1963580). Further: nearly all actives have a fitted effect of over 45% in size. Summed up:
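p53RE-bla HCT-116 cells (4,000/well) rested 5 h at 37 C, then given Tox21 compounds in DMSO with rat liver microsomes (0.5 mg/mL final) plus NADPH (0.5 mg/mL final) for 16 h at 37 C. Viability read by CellTiter-Glo luminescence after 30 min at room temperature.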

The nature of assay [10]: p53 small molecule agonists, cell-based qHTS assay: qHTS cell viability counter screen (AID 1963581). Further: nearly all actives have a fitted effect of over 45% in size. In outline: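 Following 5 h attachment, HCT-116 p53RE-bla cells took up compound for 16 h at 37 C; the reporter was read with B/G FRET substrate (2 h RT), and viability then via CellTiter-Glo ATP luminescence.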
Assay [11] is described as follows: p53 small molecule agonists, cell-based qHTS assay (AID 1963582; active means well fitted activation curve with a large enough effect in the signal ratio in the repeat runs, not every such curve was filed as active; the % refers to the signal ratio). Summed up: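 In this cell-based concentration-response screen, a p53 response element drives beta-lactamase; cells received DMSO-borne compounds after 5 h culture and were incubated a further 16 h before FRET substrate development.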
The target of assay [12] is 5-hydroxytryptamine receptor 2A (Homo sapiens) (UniProt P28223). The experiment in a line: 5-hydroxytryptamine receptor 2A (HTR2A) small molecule antagonists, cell-based qHTS assay (AID 1963586). Further: nearly all actives have a fitted effect of over 45% in size. In outline:
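Antagonist-mode intracellular calcium assay: DOI (4 nM) added after 5 min compound pre-incubation at room temperature to dye-loaded HTR2A-CHO cells. Fluorescence followed for 3 min, sampled every second.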

For assay [13] the target is unchanged. Description: 5-hydroxytryptamine receptor 2A (HTR2A) small molecule agonists, cell-based qHTS assay (AID 1963587). Further: nearly all actives have a fitted effect of over 30% in size. In outline: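 HTR2A-CHO cells, plated 18 h at 37 C/5% CO2, dye-loaded 1 h at 37 C; compounds in DMSO added by pin tool (agonist mode). Intracellular calcium flux read as kinetic fluorescence on FDSS over 2 min at 1 s intervals.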
Assay [14] concerns the target Muscarinic acetylcholine receptor M1 (Homo sapiens) (UniProt P11229). Description: Cholinergic receptor muscarinic 1 (CHRM1) small molecule antagonists, cell-based qHTS assay (AID 1963588). Further: nearly all actives have a fitted effect of over 40% in size. Summed up: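 CHRM1-CHO calcium-flux assay, antagonist mode. Cells were seeded 18 h, dye-loaded 1 h at 37 C and given compound for 5 min at RT, then acetylcholine was added at 50nM. FDSS fluorescence was read 3 min; 15 concentrations, three runs.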

Assay [15] can be described thus: cAMP Responsive Elements (CRE) small molecule agonists, cell-based qHTS assay (AID 1963590). Summed up: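 A CRE-responsive beta-lactamase reporter in HEK 293T cells was used. Treatment ran 3 h at 37 C; detection used LiveBLAzer B/G FRET substrate for 2 h at room temperature.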
A short description of assay [16]: cAMP Responsive Elements (CRE) small molecule antagonists, cell-based qHTS assay (AID 1963591; active means well fitted inhibition curve with a large enough effect in the signal ratio in the repeat runs, not every such curve was filed as active; the % refers to the signal ratio). Summed up: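 HEK293T cells carrying a CRE-driven beta-lactamase reporter receive compound and NKH477 (0.25 uM final) for 3 h. Fluorescence from LiveBLAzer B/G FRET substrate is read after 2 h at room temperature.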
Assay [17] addresses Beta-2 adrenergic receptor (Homo sapiens) (UniProt P07550). The experiment in a line: Adrenergic beta2 receptor (ADRB2) small molecule antagonists, cell-based qHTS assay (AID 1963592). Further: series mostly up to about 92 µM; nearly all actives have a fitted effect of over 50% in size. In outline: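 Cells (CHO, stable ADRB2 overexpression) incubated 18-20hr at 37C; compounds added from DMSO; agonist mix (1nM isoproterenol, 100uM IBMX, 25uM Ro-20-1724) added; 0.5hr RT; d2-cAMP and anti-cAMP-cryptate added; 1hr RT; 665/615 nm read.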

For assay [18], the target named is D(2) dopamine receptor (Homo sapiens) (UniProt P14416). Description: Dopamine D2 receptor (DRD2) small molecule agonists, cell-based qHTS assay (AID 1963594). Further: nearly all actives have a fitted effect of over 35% in size. Summed up: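 HEK293 cells stably expressing DRD2 were cultured 24 h at 37 C, then given Ro20-1724 (0.1 mM final) and compounds for 10 min at room temperature. NKH477 (200nM) was then added for 30 min. cAMP was read by HTRF.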
Chain of D(2) dopamine receptor (Homo sapiens) (P14416 whole entry, looked up): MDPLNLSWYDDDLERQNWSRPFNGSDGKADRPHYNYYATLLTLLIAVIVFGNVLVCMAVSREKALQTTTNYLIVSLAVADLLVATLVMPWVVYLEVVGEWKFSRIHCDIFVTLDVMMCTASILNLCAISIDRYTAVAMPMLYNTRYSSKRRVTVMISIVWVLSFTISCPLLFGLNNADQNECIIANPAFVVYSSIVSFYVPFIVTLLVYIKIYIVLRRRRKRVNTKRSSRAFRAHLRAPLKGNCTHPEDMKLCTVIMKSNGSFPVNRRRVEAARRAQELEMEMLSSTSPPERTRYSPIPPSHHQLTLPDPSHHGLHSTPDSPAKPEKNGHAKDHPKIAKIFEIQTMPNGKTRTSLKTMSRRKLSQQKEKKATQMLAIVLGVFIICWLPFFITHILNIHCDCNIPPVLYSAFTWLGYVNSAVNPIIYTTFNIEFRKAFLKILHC

For assay [19] the target is unchanged. Description: Dopamine D2 receptor (DRD2) small molecule antagonists, cell-based qHTS assay (AID 1963595; active means well fitted inhibition curve with a large enough effect in the signal ratio in the repeat runs, with a control signal flat; the % refers to the signal ratio). In outline: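 Cells were plated and grown for 24 h at 37 °C. Ro20-1724 (0.1 mM final) went in first, then compound for 10 min. NKH477 (200 nM) with quinpirole (12 nM) followed for 30 min at RT, then HTRF detection reagents for 1 h.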
The target of assay [20] is Muscarinic acetylcholine receptor M1 (Homo sapiens) (UniProt P11229). The experiment in a line: Cholinergic receptor muscarinic 1 (CHRM1) small molecule agonists, cell-based qHTS assay (AID 1963589). Further: nearly all actives have a fitted effect of over 35% in size. In outline: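 Measures agonist-induced intracellular calcium rise. Stable human CHRM1 CHO line, 1 h dye load at 37 C, compounds from DMSO, kinetic fluorescence read.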
Chain of Muscarinic acetylcholine receptor M1 (Homo sapiens) (P11229 whole entry, looked up): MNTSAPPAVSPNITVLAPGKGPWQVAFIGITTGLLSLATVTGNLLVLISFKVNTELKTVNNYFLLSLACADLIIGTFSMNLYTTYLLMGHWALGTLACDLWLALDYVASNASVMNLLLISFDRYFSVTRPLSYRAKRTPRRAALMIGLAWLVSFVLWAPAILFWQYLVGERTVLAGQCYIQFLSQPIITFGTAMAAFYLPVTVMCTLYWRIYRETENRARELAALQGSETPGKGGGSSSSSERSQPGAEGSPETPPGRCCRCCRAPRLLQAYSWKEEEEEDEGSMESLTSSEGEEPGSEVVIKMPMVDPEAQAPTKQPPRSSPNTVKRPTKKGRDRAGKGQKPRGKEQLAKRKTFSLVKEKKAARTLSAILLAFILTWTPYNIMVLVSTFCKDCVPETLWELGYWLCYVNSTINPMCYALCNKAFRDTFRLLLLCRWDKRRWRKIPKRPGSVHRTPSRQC
On the % scale 0 is the no-effect control and ±100 the full control effect.

Chain of Beta-2 adrenergic receptor (Homo sapiens) (P07550 whole entry, looked up): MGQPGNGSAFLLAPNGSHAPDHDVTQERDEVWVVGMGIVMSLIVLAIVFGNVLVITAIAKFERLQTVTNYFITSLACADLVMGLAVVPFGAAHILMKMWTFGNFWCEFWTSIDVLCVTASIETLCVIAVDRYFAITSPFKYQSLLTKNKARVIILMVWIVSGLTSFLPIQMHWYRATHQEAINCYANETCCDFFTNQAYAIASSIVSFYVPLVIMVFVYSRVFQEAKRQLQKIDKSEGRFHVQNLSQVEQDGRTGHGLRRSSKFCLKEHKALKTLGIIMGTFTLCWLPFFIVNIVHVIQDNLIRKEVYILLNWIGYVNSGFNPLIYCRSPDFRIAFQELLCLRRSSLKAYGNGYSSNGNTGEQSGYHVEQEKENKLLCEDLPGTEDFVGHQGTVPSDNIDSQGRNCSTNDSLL
Chain of KiSS-1 receptor (Homo sapiens) (Q969F8 whole entry, looked up): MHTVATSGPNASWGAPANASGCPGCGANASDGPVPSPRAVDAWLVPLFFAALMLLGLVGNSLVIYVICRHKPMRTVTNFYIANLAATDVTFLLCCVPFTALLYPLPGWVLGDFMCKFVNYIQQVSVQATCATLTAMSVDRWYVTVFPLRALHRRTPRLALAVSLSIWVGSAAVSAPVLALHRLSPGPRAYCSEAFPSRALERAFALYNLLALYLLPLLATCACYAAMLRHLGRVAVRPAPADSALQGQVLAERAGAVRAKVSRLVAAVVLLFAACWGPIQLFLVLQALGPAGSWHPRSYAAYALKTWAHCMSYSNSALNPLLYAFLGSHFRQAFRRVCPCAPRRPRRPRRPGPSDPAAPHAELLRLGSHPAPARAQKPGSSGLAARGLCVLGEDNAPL
Chain of 5-hydroxytryptamine receptor 2A (Homo sapiens) (P28223 whole entry, looked up): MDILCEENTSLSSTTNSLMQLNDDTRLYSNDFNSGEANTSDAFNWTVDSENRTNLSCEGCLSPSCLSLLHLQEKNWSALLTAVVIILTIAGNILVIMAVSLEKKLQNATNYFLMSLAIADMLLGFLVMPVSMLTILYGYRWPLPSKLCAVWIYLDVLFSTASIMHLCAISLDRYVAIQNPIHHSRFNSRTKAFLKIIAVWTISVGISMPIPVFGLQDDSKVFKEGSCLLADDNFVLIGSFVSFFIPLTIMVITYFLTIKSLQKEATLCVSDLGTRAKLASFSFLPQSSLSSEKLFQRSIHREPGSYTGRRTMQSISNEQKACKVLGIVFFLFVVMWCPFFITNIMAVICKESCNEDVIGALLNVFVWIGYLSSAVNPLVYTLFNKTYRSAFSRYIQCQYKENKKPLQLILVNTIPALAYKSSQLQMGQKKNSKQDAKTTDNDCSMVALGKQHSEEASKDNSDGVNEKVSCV

Consider `CC(NN)c1ccccc1` (stereo not given), for which the activity change, negative = cytotoxicity in assay [1] was -0.107% [at 19 µM]; in assay [8] it was -4.08% [at 13.5 µM]; in [9], 2.75% [at 13.5 µM]; in assay [10], 23.1% [at 13.5 µM]. The activity, positive = activation in assay [2] is -1.07% [at 19 µM]. In assay [3], the activity change is -0.677% [at 11.8 µM, hits give high values]. The activation in assay [4] is -0.175% [at 15.8 µM]; in assay [5] it was -1.16% [at 11.8 µM]; in assay [6] it was -2.41% [at 13.5 µM]; in assay [7], -0.8% [at 13.6 µM]; in [11], -1.5% [at 13.5 µM]; in [13], 1.19% [at 15.9 µM]. Further, the activation is -0.272% [at 19 µM] in assay [15] and 12.1% [at 19 µM] in assay [18]. Further, the figures for the activity, negative = inhibition in assay [12] and in assay [14] were 14.8% [at 12.7 µM] and 10.3% [at 12.6 µM], respectively. The activity change, negative = inhibition is -6.39% [at 18.9 µM] in [16], 10.7% [at 19 µM] in assay [17] and 4.23% [at 18.9 µM] in assay [19].
Consider `O=C(O)/C=C/c1ccc(/C=C/C(=O)O)cc1`, for which the Potency entry in assay [1], in assay [2], in assay [3], in [6], in assay [7] and in [8] was “inactive” throughout. The Potency entry in assay [9], in assay [10], in assay [11], in assay [12], in assay [13] and in [14] was “inactive” throughout. The Potency entry in assay [15], in assay [16], in assay [17] and in assay [19] was “inactive” in each case. The result in assay [4] and in [5] was inactive.
Consider `O=C(O)CCCc1c[nH]c2ccccc12`, for which the Potency result in assay [1], in assay [2], in assay [3], in assay [6], in assay [7] and in assay [8] was “inactive” throughout. Also, the Potency entry in assay [9], in [10], in [11], in assay [12], in assay [13] and in assay [14] was “inactive” each time. Moreover, the Potency result in assay [20], in assay [17], in [18] and in assay [19] was “inactive” each time. Moreover, the outcome in assay [4] and in assay [5] was inactive.
With `CCCCC(CC)COC(=O)CC#N` (stereo not given), the Potency entry in assay [1], in [2], in [3], in assay [6], in assay [7] and in [8] was “inactive” throughout. In addition, the Potency result in assay [9], in assay [10], in assay [11], in assay [12], in [13] and in [14] was “inactive” throughout. The Potency entry in [20], in assay [17] and in [19] was “inactive” each time. Further, the outcome in [4] and in assay [5] was inactive.
In the case of `O=C1OC(OC(=O)c2cccnc2Nc2cccc(C(F)(F)F)c2)c2ccccc21` (stereo not given), the Potency entry in assay [1], in assay [3], in [6], in assay [7], in assay [8] and in [9] was “inactive” throughout. For the same compound, the Potency result in [10], in [11], in assay [12], in [13], in assay [14] and in assay [15] was “inactive” in each case. Moreover, the Potency entry in [16], in assay [17] and in assay [19] was “inactive” each time. For the same compound, the Potency in assay [2] is 13.3 µM (active). For the same compound, the result in [4] and in [5] was inactive.
As to `O=C(OCCCCCOC(=O)c1ccccc1)c1ccccc1`, the Potency entry in assay [1], in assay [2], in assay [3], in [6], in assay [7] and in assay [8] was “inactive” each time. Also, the Potency entry in assay [9], in assay [10], in assay [11], in assay [12], in assay [13] and in assay [14] was “inactive” in each case. Further, the Potency result in [16], in [17], in assay [18] and in [19] was “inactive” throughout. For the same compound, the outcome in [4] and in assay [5] was inactive.
With `O=C(CCN1CCC(c2ccccc2)C1)c1ccc2c(c1)OCCO2` (stereo not given), the Potency result in assay [1], in assay [2], in assay [3], in assay [6], in [7] and in assay [8] was “inactive” in each case. The Potency entry in assay [9], in [10], in assay [11], in assay [12], in assay [13] and in [14] was “inactive” throughout. The Potency entry in [15], in assay [17] and in assay [18] was “inactive” each time. Also, the outcome in [4] and in assay [5] was inactive.
